Measured values from ChEMBL document CHEMBL3988442, “University of Dundee, Small-Polar-MMV Screening Library” (2021).
The campaign covered roughly 48,000 compounds. About 13,000 (27%) showed an effect of 50% or more. This is one part of the list.

What follows are compounds tested on Wolbachia pipientis (assay: Anti-Wolbachia Cell-Based Screen). Settings: 5 µM.
Type: functional
Design: scale not given: in the data most compounds retested in dose-response had high values

Structure (SMILES)	Percent Effect
CCn1ncnc1C1CC(=O)NCc2nc3ccccn3c21 (stereo not drawn)	-4.231%
Cc1nc(CN2C(=O)C[C@@H]3[C@@H]2CCN3CC2CCOCC2)cs1.O=C(O)C(F)(F)F	145.4%
CC(c1cccc(-c2nccn2CCc2ccccn2)c1)N(C)C (stereo not drawn)	15.78%
CCCOc1ccccc1CCCNc1ncnc2oc(C)nc12	-6.613%
Cc1ncnc(N2CCN(C(=O)C3CC4(CCNCC4)CN3)CC2)c1C (stereo not drawn)	-0.6445%
CCOc1ncccc1CNS(=O)(=O)N1CCOCC1	-0.8612%
N#Cc1cc(CSCCN2CCOCC2)ccc1F	-6.22%
COc1ccc(C2=CCN(C(=O)C3CC(=O)N(C4CC4)C3)CC2)cc1 (stereo not drawn)	-2.251%
CC(=O)NCC(=O)N1CCC(C2CCN(Cc3ccc(Cl)cc3)C2)CC1 (stereo not drawn)	-7.699%
Clc1snnc1CN1CCCCC1Cn1cncn1 (stereo not drawn)	-4.6%
COCCCNC(=O)N1CCC(CNC(=O)c2cnn(C)c2)CC1	114%
CC(CCc1ccccc1)NC(=O)CN1CCOCC1 (stereo not drawn)	-21.53%
CCc1ccc2c(c1)C(CCNC(=O)Cc1ccc(F)cc1)C(=O)N2 (stereo not drawn)	3.277%
COc1cc(CNC(=O)Nc2nnc(C(C)C)s2)ccn1	139%
Cc1nc(CN2CCN(CC3CCOC3)Cc3cccnc32)cs1.O=C(O)C(F)(F)F.O=C(O)C(F)(F)F.O=C(O)C(F)(F)F (stereo not drawn)	-0.3757%
NC(=O)C1CN(C(=O)Nc2ccccc2OCC(F)(F)F)CCO1 (stereo not drawn)	120.3%
Cc1nc(C)n(CC2CCCN2CC(=O)Nc2cc(C)on2)n1 (stereo not drawn)	98.7%
CC(C)c1nnc2n1CCN(CC(=O)Nc1nncs1)C2	3.103%
Cn1cc(C#N)cc1C(=O)Nc1ccc(CN2CCOCC2)cn1	-7.398%
Cn1ccnc1CN1C[C@H]2CN(S(=O)(=O)c3ccccc3)CCN2C1=O	0.6101%
N#Cc1ccnc(N2CCN(CC(O)c3cccc(F)c3)CC2)c1 (stereo not drawn)	-9.554%
O=C1NCCCCC1NC(=O)C1(Oc2ccc(Cl)cc2)CCNCC1 (stereo not drawn)	4.291%
COCCOc1ccc(CNc2nc3ccccc3o2)cn1	106.2%
Cn1ccc(CNC(=O)N2CCC(C3(C)OCCO3)CC2)c1	7.37%
CCCc1cc(NCc2noc(COC)n2)n2nccc2n1	6.33%

Structure (SMILES)	Percent Effect
Cc1nc(CN2CCC(CNC(=O)CCC3CCCC3)CC2)oc1C	-6.137%
CC(=O)N1CCC(NS(=O)(=O)c2cccnc2)CC1	4.265%
O=C(COCc1nc(-c2ccncc2)no1)NC1CCCCC1	-10.3%
CC(=O)N1CCC2(CCCN(Cc3ccc(Cl)c(C(F)(F)F)c3)C2)C1 (stereo not drawn)	5.734%
CN(C)c1cc(C2CCCN2)ccn1 (stereo not drawn)	114.7%
COc1cccc(OC2CN(C(=O)CCn3cnc4ccccc43)C2)c1	-24.05%
Cc1nc(C2CCCN(C(=O)c3cc(Cl)c[nH]3)C2)no1 (stereo not drawn)	0.9971%
Cc1nc(C(C)(C)C)sc1C(=O)NCCn1ccnc1	6.238%
COCC(=O)N(Cc1cccnc1)CC1CCCN(C2CCCCC2)C1 (stereo not drawn)	-12.35%
CN1CCC/C1=N\S(=O)(=O)c1ccc(NC(=O)c2ccsc2)cc1	106.5%
Cc1cnn(CCC(=O)N2CCCN(c3cccnn3)CC2)c1	7.961%
O=C(CN1CCc2[nH]c3ccccc3c2C1)NCc1ccco1	-4.019%
CC[C@H](C)Nc1ncc(-c2cccc(NC(=O)CNC)c2)cn1	114.1%
Cc1cnn(CCNCc2nc(-c3ccccc3Cl)no2)c1	-13.51%
O=C1CCCCN1CSc1nnnn1-c1ccc(Cl)cc1	-1.778%
Cn1cnc2c1CCN(Cc1cccc(OCC(N)=O)c1)C2	-0.9151%
CCC(O)CN1CCN(C(=O)c2sccc2C(C)C)CC1 (stereo not drawn)	113.4%
CCC(=O)NCC(=O)NCc1cc(Br)ccc1OC(F)F	6.284%
COCCN1C(=O)C2(CCC(C(=O)Nc3ccc(C)cc3)CC2)N=C1C (stereo not drawn)	-12.68%
O=C(c1cccs1)N1CC[C@H]2[C@@H]1CCC(=O)N2c1cccnc1	-2.771%
CC(=O)c1cc2ncc(C(=O)NC3CCCC3)cc2[nH]1	115.8%
N#Cc1ccc(NC(=O)N2CCCCC2CN2CCCC2=O)cc1 (stereo not drawn)	-0.03317%
O=C(Nc1ccc(S(=O)(=O)Nc2ccccc2)cc1)N1CCCC1	10.15%
COCCN(Cc1ccco1)Cc1nc(-c2ccccc2)no1	2.564%
Nc1nc(SCc2ccc3c(c2)OCO3)ns1	92.69%

Structure (SMILES)	Percent Effect
COc1cc(N2CC3(CCN(S(=O)(=O)C4CC4)C3)C2)ncn1	-10.78%
COc1ccc(-c2noc(Cn3cc4c(n3)CCC4)n2)c(OC)c1OC	2%
c1cncc(-c2ccc3c(c2)CCC32CCNCC2)c1	-33.05%
O=C(NC1CCCC1)c1nc2c(o1)CN(C(=O)CCO)C2	3.342%
CN(C)CC(C)(O)CNC(=O)Nc1sc2ccccc2c1Cl (stereo not drawn)	1.378%
Cc1ccc(CNC(=O)NCc2csc(C)n2)cn1	-1.986%
CCN1C(=O)CCC12CCCN(S(=O)(=O)c1cccc(C)c1)CC2 (stereo not drawn)	-13.05%
CCOc1ncc(NC(=O)c2ccccn2)c(OCC)n1	0.09854%
CCn1nc(C)cc1S(=O)(=O)N1CCC2(CCCN(C(C)C)C2=O)C1 (stereo not drawn)	-24.78%
CCN(CC)c1ccc(CNC(=O)c2cnc(C)cn2)cn1	0.4576%
Cc1nc(C)c2c(n1)CCN(C(=O)CN(C)C)CC2	-4.048%
CN1CCN(C2CCN(CCCOc3ccc(F)cc3)CC2)C1=O	81.83%
c1ccc2sc(N3CCOC(Cn4cccn4)C3)nc2c1 (stereo not drawn)	4.7%
CC(C)(CC(=O)N(CC(N)=O)C1CCCC1)c1ccccc1	-10.15%
Cc1ccc(C(=O)N2CCN(c3ccnc4ccsc34)CC2)o1	5.784%
O=C(O)C(F)(F)F.O=C([C@@H]1CCO[C@@H]2CCN(CCc3ccccc3)C[C@@H]21)N1CCCC1	117.3%
CNC(=O)c1cc(NC(=O)Nc2cnn(CC(C)C)c2)ccc1F	106.8%
O=C(Cc1ccsc1)N1CCOC(c2nc(-c3ncccn3)no2)C1 (stereo not drawn)	131.4%
COc1ccc(NC(=O)N(C)Cc2ccc(Br)o2)cn1	12.08%
Cl.NC(CC1CCCC1)c1ccccc1 (stereo not drawn)	-1.351%
COCc1ncc(-c2nccn2CCn2cnnc2)cn1	95.42%
CS(=O)(=O)c1nccn1Cc1ccc(F)cc1Cl	-6.222%
CC(=O)N1CCOC(c2c(C(=O)O)sc3ccccc23)C1 (stereo not drawn)	123%
